# Screens: PubChem, National Center for Advancing Translational Sciences (NCATS)
# MCF10A rereplic: A quantitative high throughput screen for small molecules that induce DNA re-replication in MCF 10a normal breast cells. Potency, µM (highest dose often 46.1 µM), without a hit: at the highest dose activity, positive = re-replication, actives largely listed as activators. MCF 10A DNA re-replication, Hoechst nuclear intensity, 48 h. AID 624296, 2012. hit rate 2.9% among 350,000; also: % of control where 0% means no effect; nearly all actives have a fitted effect of over 50% in size
# p53 reactivation: qHTS assay for re-activators of p53 using a Luc reporter. hit rate 0.063% among 320,000. Potency, µM (titrated, usually from 92.2 µM), without a hit: at the top dose activity change, positive = activation, most hits filed as activators. H1299 p53-A138V BP100-luciferase reporter, luminescence, 24 h; also: % of control where 0% means no effect; nearly all actives have a fitted effect of over 45% in size
#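 p53-null H1299 cells stably carrying temperature-sensitive p53-A138V and a BP100-luciferase reporter were pinned with compounds (4-point, 1:5 series) and held 24 hrs at 37 deg C. Luminescence was read 10 min after detection reagent.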
# A-T KAP1 phos: qHTS Assay for Identifying a Potential Treatment of Ataxia-Telangiectasia. hit rate 0.19% among 320,000. F2112 A-T fibroblasts, KAP-1 phosphorylation AlphaLISA; neocarzinostatin DNA damage 30 min before lysis. Potency, µM (highest dose often 57.5 µM), for inactives: at the highest dose activation, actives largely listed as activators. AID 485349, 2010; also: % of control where 0% means no effect; nearly all actives have a fitted effect of over 45% in size
#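 hTERT-immortalized A-T patient fibroblasts (F2112), 500 cells/well in OPTI-MEM, 1% FBS, got compounds for 60 min, then NCS for 30 min at 37C. Lysates were then assayed for phospho-KAP-1 by AlphaLISA (anti-pKAP1 donor, anti-KAP1 acceptor beads), 6 hr at 25C.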
# ELG1 repair inh: qHTS screen for small molecules that inhibit ELG1-dependent DNA repair in human embryonic kidney (HEK293T) cells expressing luciferase-tagged ELG1. hit rate 2.3% among 330,000. Potency, µM (highest dose often 46.1 µM), for inactives: top-dose activity change, negative = inhibition, most hits filed as inhibitors. HEK293T ELG1-luciferase reporter, luminescence, 16 h; DNA damage induced by 5-fluorouridine; also: % is scaled to controls: 0 for no effect and ±100 for the full control effect; nearly all actives have a fitted effect of over 55% in size
#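 Reporter activity after DNA damage by 5-fluorouridine is monitored. Compound-treated cells incubate 16 hr at 37 °C, then ONE-Glo is added for 30 min before luminescence reading.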
# ELG1 genotox: qHTS screen for small molecules that induce genotoxicity in human embryonic kidney (HEK293T) cells expressing luciferase-tagged ELG1 | Potency, µM (doses to about 46 µM), without a hit: at the top dose activity change, positive = activation, actives largely listed as activators | hit rate 1.3% among 330,000 | HEK293T ELG1-luciferase reporter, luminescence, 16 h; also: % of control where 0% means no effect; nearly all actives have a fitted effect of over 60% in size
#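 Cells (2,000/well) expressing the ELG1-luciferase fusion are dosed by pin tool and kept 16 hr at 37 °C, 5% CO2. Signal comes from ONE-Glo luciferase reagent after 30 min at room temperature.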
# SW480 rereplic: A quantitative high throughput screen for small molecules that induce DNA re-replication in SW480 colon adenocarcinoma cells. SW480 DNA re-replication, Hoechst DNA content imaging, 48 h. Potency, µM (doses to about 46.1 µM), for the others: top-dose re-replication activation, hits mostly activators. hit rate 1.8% among 340,000; also: % of control where 0% means no effect; nearly all actives have a fitted effect of over 55% in size
#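 Compounds, transferred as 23 nL by pin tool, were incubated with cells for 48 hr; DNA content per nucleus was then quantified by Hoechst staining and fluorescence plate imaging.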
# ELG1 FLuc counter: qHTS screen for small molecules that inhibit ELG1-dependent DNA repair: Hit Confirmation in Cell-Based Luciferin Assay. AID 624247, 2012. cell-free firefly luciferase luminescence counter-screen, ViewLux. Potency, µM (titrated, usually from 46.1 µM), for the others: top-dose activity change, negative = inhibition, actives largely listed as inhibitors. hit rate 3% among 350. shares compounds with ELG1 repair inh; also: % is scaled to controls: 0 for no effect and ±100 for the full control effect
# ELG1-Luc inh: HTS assay for small molecules that inhibit ELG1-dependent DNA repair in human embryonic kidney (HEK293T) cells expressing luciferase-tagged ELG1: Hit Confirmation | HEK293T ELG1-luciferase levels, luminescence; cells co-treated with 5-fluorouridine | shares compounds with ELG1 repair inh | Potency, µM (titrated, usually from 46.1 µM), inactives show top-dose activity change, negative = inhibition, most hits filed as inhibitors | hit rate 68% among 670; also: % is scaled to controls: 0 for no effect and ±100 for the full control effect; nearly all actives have a fitted effect of over 55% in size
# ELG1-Luc MMS: MMS-stimulated human ELG1 repair inhibition, confirmed | shares compounds with ELG1 repair inh | HEK293T luciferase-tagged ELG1 level, MMS stimulated | Potency, µM (top dose mostly 46.1 µM), without a hit: at the highest dose activity change, negative = inhibition, most hits filed as inhibitors | hit rate 53% among 670; also: % is scaled to controls: 0 for no effect and ±100 for the full control effect; nearly all actives have a fitted effect of over 60% in size
# ELG1 5FU viab: qHTS screen for small molecules that inhibit ELG1-dependent DNA repair: Hit Confirmation with 5FU Viability. Potency, µM (top dose mostly 46.1 µM), for inactives: at the highest dose activity change, negative = viability loss, hits mostly cytotoxic. cell viability with 5-FU, ELG1-dependent repair. AID 624250, 2012. 670 tested, under 10 active. shares compounds with ELG1 repair inh;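 also: ELG1-luc HEK293T cells cotreated with 5-fluorouridine at 10 µM final; viability measured 16 h after compound addition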
# ELG1 MMS viab: qHTS screen for small molecules that inhibit ELG1-dependent DNA repair: Hit Confirmation with MMS Viability | shares compounds with ELG1 repair inh | Cell viability with MMS, ELG1-dependent DNA repair | Potency, µM (titrated, usually from 46.1 µM), without a hit: at the highest dose activity change, negative = viability loss, actives largely listed as cytotoxic | hit rate 33% among 670;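 also: ELG1-luc HEK293T cells co-treated with 10 µM MMS; viability read 16 h after compound addition; % is scaled to controls: 0 for no effect and ±100 for the full control effect; nearly all actives have a fitted effect of over 60% in size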
# Cell viab unstim: qHTS screen for small molecules that inhibit ELG1-dependent DNA repair: Hit Confirmation with Unstimulated Viability Assay | shares compounds with ELG1 repair inh | cell viability counter-screen, unstimulated, luminescence | Potency, µM (top dose mostly 45.9 µM), for inactives: top-dose activity change, negative = loss of viability, hits mostly cytotoxic | hit rate 8% among 900 | AID 624252, 2012;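 also: compound exposure lasted 16 hours before reading; % is scaled to controls: 0 for no effect and ±100 for the full control effect; nearly all actives have a fitted effect of over 55% in size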
# FLuc biochem: qHTS screen for small molecules that inhibit ELG1-dependent DNA repair: Hit Confirmation in Biochemical Luciferin Assay. shares compounds with ELG1 repair inh. purified firefly luciferase, luminescence counter-screen. Potency, µM (titrated, usually from 57.5 µM), inactives show at the top dose activity, negative = inhibition, actives largely listed as inhibitors. hit rate 10% among 350; also: % is scaled to controls: 0 for no effect and ±100 for the full control effect
# Active calls of the source: *; ? = inconclusive; / = no result given; [ ] = remark or other dose. This is a sample that favours compounds with a hit; in the whole collection about 7.1% have one here. Calls follow the shape of the dose curve; as a rule, active = well fitted curve in the direction sought with a large enough effect; inconclusive = small, poorly fitted or top-dose-only effect, or another doubt; inactive = no such curve, though single readings can be large; an effect the other way counts as inactive or inconclusive. Potency is read from the fitted curve at half-maximal effect.
SMILES,MCF10A rereplic,p53 reactivation,A-T KAP1 phos,ELG1 repair inh,ELG1 genotox,SW480 rereplic,ELG1 FLuc counter,ELG1-Luc inh,ELG1-Luc MMS,ELG1 5FU viab,ELG1 MMS viab,Cell viab unstim,FLuc biochem
Cc1nn(CC(=O)OCC(=O)Nc2cccc(S(N)(=O)=O)c2)c(C)c1[N+](=O)[O-],4.1%,5.5%,3.4%,?,4.1%,2.8%,/,/,/,/,/,/,/
CC(/C=C/C(=O)NO)=C\[C@@H](C)C(=O)c1ccc(N(C)C)cc1,/,/,/,/,/,/,119.2%,/,/,/,/,14.1µM*,?
COc1ccc(-c2sc3cc4c(cc3c2C#Cc2ccc(N)cc2)OCO4)cc1,?,1.3%,?,?,5.5%,?,/,/,/,/,/,/,/
COc1cccc(N2C(=O)C(c3ccccc3)=C(c3nc4ccccc4s3)C2NC(C)=O)c1 (stereo not given),?,1.6%,3.2%,2.31µM*,-1.1%,9.1%,3.2%,3.15µM*,2.6%,?,-2.0%,-3.2%,-15.9%
COc1ccc(NC(=O)c2sc3nc(N4CCOCC4)c4c(c3c2N)CC(C)(C)OC4)cc1,9.9%,4.8%,14.5%,0.411µM*,18.6%,25.5%,3.9%,0.354µM*,15.3%,?,-6.5%,-0.5%,-9.1%
O=C(NC1CCCC1)c1cc(COc2ccc3ncccc3c2)on1,19.6%,1.7%,8.9%,2.31µM*,-1.7%,-15.7%,-3.0%,?,2.5µM*,-2.7%,3.15µM*,?,?
O=C(Nc1nc(-c2ccc3c(c2)OCCO3)cs1)c1ccc(S(=O)(=O)N2CCCCC2)cc1,2.4%,-5.7%,6.8%,4.11µM*,-12.6%,12.3%,/,?,2.81µM*,7.3%,3.53µM*,-18.4%,/
COc1cccc(-c2cncnc2NCCc2cnc[nH]2)c1,/,/,/,/,/,/,/,1.41µM*,?,-0.4%,2.3%,?,/
O=C(NCCCn1ccnc1)c1ccc(Cl)s1,-1.5%,-3.4%,-0.3%,0.2%,0.0%,0.1%,/,/,/,/,/,/,/
CCc1ccccc1NC(=O)N1CCCc2ccccc21,-2.5%,23.8%,-3.9%,29.9%,11.1%,-2.0%,/,/,/,/,/,/,/
O=C(Nc1cnn(Cc2ccc(F)cc2)c1)c1cnn2c(C(F)F)cc(-c3ccccc3)nc12,4.7%,-1.8%,-6.7%,2.31µM*,-7.3%,-2.2%,?,5µM*,12.6µM*,?,?,?,-11.4%
CCOC(=O)[C@H]1[C@H]2COc3ccc(Cl)cc3[C@@H]2N2C(=O)[C@@H](CO)NC(=O)[C@@]12C,14.8%,-0.3%,0.1%,?,-0.4%,-10.2%,/,/,/,/,/,/,/
CC(C)(C)OC(=O)NCCCCCNC(=O)c1nc[nH]c1C(=O)NCC(=O)OCc1ccccc1,?,1.3%,-8.2%,2.59µM*,-5.8%,-76.0%,/,7.91µM*,11.2µM*,-17.6%,22.3µM*,17.7µM*,/
CCOCCC(=O)Nc1nnc(CCc2ccccc2)s1,0.1%,/,-12.2%,0.0%,-0.4%,1.3%,/,/,/,/,/,/,/
CCC(C)NC(=O)c1oc2ccc(S(=O)(=O)N3CCC4(CC3)OCCO4)cc2c1C (stereo not given),4.8%,-7.7%,2.0%,-24.9%,-17.6%,-1.4%,-8.6%,15.8µM*,?,4.0%,-3.8%,-19.9%,-2.4%
COc1ccccc1CN(Cc1nc2ccccc2c(=O)[nH]1)S(=O)(=O)c1ccc2ccccc2c1,-18.3%,-4.0%,-0.9%,3.66µM*,-17.6%,?,/,7.91µM*,6.28µM*,?,15.8µM*,17.7µM*,/
Cc1ccc2c(c1)/C(=C/c1ccc(F)cc1)C(=O)N2,?,7.4%,7.6%,-10.3%,-7.2%,165.6%,/,/,/,/,/,/,/
CC(C)N(C)S(=O)(=O)c1ccc(NC(=O)C2=COCCO2)cc1,1.7%,?,-4.6%,?,5.6%,9.8%,/,/,/,/,/,/,/
c1ccc(Cn2nnnc2C(c2cccnc2)N2CCN(C3CCCCC3)CC2)cc1 (stereo not given),?,-4.3%,10.6%,3.26µM*,-5.0%,-5.9%,/,?,?,2.1%,-1.9%,-13.3%,/
